Reference: PubChem BioAssay (NCATS)
A number with no mark means an inactive call. Calls come from the whole dose curve; as a rule, active = well fitted curve in the direction sought with a large enough effect; inconclusive = small, poorly fitted or top-dose-only effect, or effect the other way, or another doubt; inactive = no such curve, though single readings can be large or run the other way.

Test: qHTS for inhibitors of adenylyl cyclases using a fission yeast platform: a pilot screen against the NCATS LOPAC library (AID 1347410);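 note: plate controls were DMSO vehicle for no effect and DPI positive control for full effect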
Details: S. pombe CHP2027, fbp1-GFP fluorescence, 18 h, yeast expressing mammalian AC9 and human GNAS; series mostly up to 57.5 µM; activity, positive = inhibition (GFP gain): at the top concentration
Procedure, shortened: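 S. pombe CHP2027 (AC9-GNAS-PDE4D2) carrying PKA-repressed fbp1-GFP, incubated 18 h at 30C in EMM with LOPAC compounds at up to 57 uM. GFP gain-of-signal read by laser scanning cytometry; DMSO negative control.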

Structure (SMILES)	activity, positive = inhibition (GFP gain) [%]
O=C(CCCN1CCC(O)(c2ccc(Cl)cc2)CC1)c1ccc(F)cc1	-0.438
Cc1cn([C@H]2C=C[C@@H](CO)O2)c(=O)[nH]c1=O	-0.438
CCOC(=O)Nc1ccc(NCc2ccc(F)cc2)nc1N	1.17
Clc1ccc2nsnc2c1NC1=NCCN1	3.2
O=C(c1ccc(F)cc1)C1CCN(CCn2c(=O)[nH]c3ccccc3c2=O)CC1	0.202
CC[C@@]1(O)C(=O)OCc2c1cc1n(c2=O)Cc2cc3c(CN(C)C)c(O)ccc3nc2-1	0.0905
CN(C)CCCN1c2ccccc2CCc2ccc(Cl)cc21	6.56
C[C@](N)(Cc1ccc(O)c(O)c1)C(=O)O	-0.438
CC[N+](CC)(CC)CCOc1cccc(OCC[N+](CC)(CC)CC)c1OCC[N+](CC)(CC)CC	0.0997
NC(=O)NO	-0.438
Clc1ccc2c(c1)C(N1CCNCC1)=Nc1ccccc1O2	-0.438
CC(CCc1ccc(O)cc1)NCCc1ccc(O)c(O)c1 (centres undefined)	-0.438
OCCN(CCO)c1nc(N2CCCCC2)c2nc(N(CCO)CCO)nc(N3CCCCC3)c2n1	1.42
COc1cc2nc(N(C)CCCNC(=O)C3CCCO3)nc(N)c2cc1OC (centres undefined)	0.378
COc1ccc(C2CNC(=O)C2)cc1OC1CCCC1 (centres undefined)	-0.438
CN(Cc1cnc2nc(N)nc(N)c2n1)c1ccc(C(=O)N[C@@H](CCC(=O)O)C(=O)O)cc1	-0.438
Nc1nc2c(ncn2COC(CO)CO)c(=O)[nH]1	1.52

Structure (SMILES)	activity, positive = inhibition (GFP gain) [%]
O=c1[nH]cc(F)c(=O)[nH]1	-0.438
Clc1ccc(C(c2ccccc2Cl)C(Cl)Cl)cc1 (centres undefined)	-0.438
NC(=O)OCC(COC(N)=O)c1ccccc1	-0.438
Nc1ccn([C@H]2CC[C@@H](CO)O2)c(=O)n1	-0.438
Nc1c2c(nc3ccccc13)CCCC2	-0.438
CN1CCN(CCCN2c3ccccc3Sc3ccc(Cl)cc32)CC1	-0.438
CN1CCN2c3ccccc3Cc3ccccc3C2C1 (centres undefined)	-0.128
CC(C)(C)C(=O)Oc1ccc(S(=O)(=O)Nc2ccccc2C(=O)NCC(=O)O)cc1	-0.438
CC1COc2c(N3CCN(C)CC3)c(F)cc3c(=O)c(C(=O)O)cn1c23 (centres undefined)	-0.438
C[C@H]1c2cccc(O)c2C(O)=C2C(=O)[C@]3(O)C(O)=C(C(N)=O)C(=O)[C@@H](N(C)C)[C@@H]3[C@@H](O)[C@@H]21	0.429
COc1ccccc1OCCNCC(O)COc1cccc2[nH]c3ccccc3c12 (centres undefined)	-0.438
CCOC(=O)c1ncn2c1CN(C)C(=O)c1cc(F)ccc1-2	-0.438
O=C1c2c(O)ccc(O)c2C(=O)c2c(NCCNCCO)ccc(NCCNCCO)c21	-0.438
CCC1(C)CC(=O)NC1=O (centres undefined)	0.151
Cc1ccc(C(=O)Nc2ccc(S(=O)(=O)O)c3cc(S(=O)(=O)O)cc(S(=O)(=O)O)c23)cc1NC(=O)c1cccc(NC(=O)Nc2cccc(C(=O)Nc3cc(C(=O)Nc4ccc(S(=O)(=O)O)c5cc(S(=O)(=O)O)cc(S(=O)(=O)O)c45)ccc3C)c2)c1	1.74
Nc1nnc(-c2cccc(Cl)c2Cl)c(N)n1	-0.438
CCc1cccc2c3c([nH]c12)C(CC)(CC(=O)O)OCC3 (centres undefined)	-0.438
